Data taken from PubChem BioAssay (NCATS).
Inconclusive results are not listed. Where a structure was tested more than once in an assay, its records may differ in their call. Calls of active or inactive are those of the source. Unless noted, calls follow the shape of the dose curve; as a rule, active = well fitted curve in the direction sought with a large enough effect; inconclusive = small, poorly fitted or top-dose-only effect, or another doubt; inactive = no such curve, though single readings can be large; an effect the other way counts as inactive or inconclusive.

Experiments:
[1] = molecular target: M-phase phosphoprotein 8 (Homo sapiens) (UniProt Q99549); assay: qHTS Validation Assay for Inhibitors for MPP8 Chromodomain Interactions with Methylated Histone Tails (AID 488949); also: nearly all actives have a fitted effect of over 55% in size; also: potency is read from the fitted curve at half-maximal effect
Procedure, shortened: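 MPP8 (50 nM) was preincubated with biotinylated H3(1-18)K9me3 peptide (50 nM) in PBS pH 7.4, 0.01% Tween-20 for 30 min at room temperature, then with compounds for 30 min; binding was detected by AlphaScreen.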

[2] = molecular target: Chromobox protein homolog 1 (Homo sapiens) (UniProt P83916); assay: qHTS Validation Assay for Inhibitors of HP1-beta Chromodomain Interactions with Methylated Histone Tails (AID 488953);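 also: loss of AlphaScreen luminescence from HP1-beta binding biotinylated H3K9me3 peptide; series mostly up to about 110 µM; % is scaled to controls: 0 for no effect and ±100 for the full control effect; nearly all actives have a fitted effect of over 50% in size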
Procedure, shortened: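 Compounds pinned into a preassembled complex of HP1-beta and trimethyl-K9 histone H3(1-18) biotin peptide (50 nM each; PBS pH 7.4, 0.01% Tween-20). After 30 min, bead-based AlphaScreen detection followed.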

[3] = molecular target: Methanococcus maripaludis chaperonin (MmCpn) (UniProt Q6LX38); assay: High-Throughput Screening for Modulators of Cytosolic Chaperonin Activity: MmCpn Primary Screen (AID 488978);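 also: 50 nM MmCpn enzyme hydrolysing 30 µM ATP at 37 °C; 0% is about no effect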
Procedure, shortened: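 MmCpn (50 nM final) was preincubated with compound 5 min at RT, then 30 uM ATP (final) was added and the reaction ran 10 min at 37C. ADP produced was detected by Transcreener HTRF (ex 320 nm; em 590/665 nm).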

[4] = molecular target: D(1A) dopamine receptor (Homo sapiens) (UniProt P21728); assay: HTS Assay for Allosteric Agonists of the Human D1 Dopamine Receptor: Primary Screen for Potentiators (AID 488982); also: 0% is about no effect
Procedure, shortened: (§1)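 Tetracycline-induced HEK293 Trex D1 cells with forced coupling to calcium, loaded with no-wash calcium dye; kinetic fluorescence read 180 s after compound addition for agonism, then a further 180 s after an EC20 dopamine challenge for potentiation.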

[5] = molecular target: D(1A) dopamine receptor (Homo sapiens) (UniProt P21728); assay: HTS Assay for Allosteric Agonists of the Human D1 Dopamine Receptor: Primary Screen for Antagonists (AID 488983);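 also: calcium flux response to an EC80 dopamine challenge measured with no-wash dye; nearly all actives have a fitted effect of over 65% in size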; also: potency is read from the fitted curve at half-maximal effect
Procedure, shortened: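 In this primary screen, compounds are applied to calcium-dye-loaded HEK293 T-REx cells with force-coupled D1 expression induced overnight at 30 C. An EC80 of dopamine follows the 180 s compound phase, and calcium is monitored for a further 180 s.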

[6] = molecular target: Thyrotropin-releasing hormone receptor (Homo sapiens) (UniProt P34981); assay: qHTS for Small Molecule Agonists and Allosteric Enhancers of Human TRH Receptor: Validation Screen for Agonists (AID 493127;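 active = calcium activation more than 3 SD above the typical response in the agonist read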;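 also: intracellular calcium rise by fluo-8 fluorescence before TRH EC20 addition; 0% is about no effect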); conditions: TRH receptor agonist cell assay; at 2 µM; stronger effect = higher value
Procedure, shortened: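 Kinetic fluorescence assay of agonist-induced calcium release: overnight-plated TRHR cells, room-temperature fluo-8 loading, baseline then compound addition with per-second reads.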

[7] = qHTS for Inhibitors of Cell Surface uPA Generation: Validation Assay (AID 493164);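 also: RAW 264.7 macrophage cells exposed to compound for 18 h; 0% is about no effect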
Procedure, shortened: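 Compounds are titrated over seven points (2.45 nM–38.3 uM final) onto pre-plated RAW 264.7 cells and incubated for 18 h. Retained intracellular ATP, measured with ATP-Lite, indicates blocked lethal factor entry.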

[8] = molecular target: Galactokinase (Homo sapiens) (UniProt P51570); assay: qHTS Validation Assay for Inhibitors of Human Galactokinase (GALK) (AID 493189); also: 0% is about no effect
Procedure, shortened: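 GALK (5 nM) with 35 uM ATP and 100 uM galactose in HEPES pH8.0, MgCl2, NaCl, DTT, BSA; 1 h at room temperature. Residual ATP read by Kinase-Glo Plus luminescence after 10 min.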

[9] = Validation screen for small molecules that induce DNA re-replication in SW480 colon adenocarcinoma cells (AID 504364); also: 0% is about no effect
Procedure, shortened: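 Hoechst-stained SW480 nuclei, imaged at 405 nm excitation after 48 hr compound exposure, were counted for elevated DNA content as the re-replication signal.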

[10] = molecular target: Peptidyl-prolyl cis-trans isomerase NIMA-interacting 1 (Homo sapiens) (UniProt Q13526); assay: qHTS Validation Assay to Find Inhibitors of Pin1 (AID 504536; active = well fitted inhibition curve with a large enough effect in the polarisation, with a control signal flat, not every such curve was filed as active; the % refers to the polarisation;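 also: 0% = full Pin1 enzyme wells and -100% = no-enzyme wells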)
Procedure, shortened: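 Fluorescence polarization competition: compounds (titration) displace HiFluor-488-labeled Pin1-1b peptide from Pin1 (0.3 uM final) in pH 7.5 HEPES buffer with DTT, 10 min at room temperature; %Activity normalized to no-enzyme wells, curves fitted.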

[11] = molecular target: Phosphoglycerate kinase, glycosomal (Trypanosoma brucei brucei) (UniProt P07378); assay: qHTS Validation Assay to Find Inhibitors of Phosphoglycerate Kinase (AID 504547);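 also: control wells lack PGK and mark full inhibition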
Procedure, shortened: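 Compounds are pinned into the substrate/PGK mixture, and GAPDH (100nM final) is added to start the reaction by producing 1,3-BPG. After 60 minutes at room temperature, Kinase-Glo Plus is added and luminescence is measured 10 minutes later.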

[12] = molecular target: phosphoglycerate mutase (Leishmania major) (UniProt Q4Q090); assay: qHTS Validation Assay to Find Inhibitors of Phosphoglycerate Mutase (AID 504548); also: series mostly up to about 58 µM; % is scaled to controls: 0 for no effect and ±100 for the full control effect
Procedure, shortened: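 Lm PGAM 1.25nM final; 100 mM TEA pH 7.6, 5 mM MgCl2, 0.01% Tween-20; 45 min RT; Kinase-GloPlus, 10 min; end-point luminescence. Enzyme-free wells as negative controls.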

[13] = molecular target: Ubiquitin carboxyl-terminal hydrolase 1 (Homo sapiens) (UniProt O94782); assay: Inhibitors of USP1/UAF1: Pilot qHTS (AID 504865);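 also: rhodamine fluorescence freed from ubiquitin-rhodamine substrate followed over time; top concentration of the series differs between compounds; % is scaled to controls: 0 for no effect and ±100 for the full control effect; nearly all actives have a fitted effect of over 35% in size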
Procedure, shortened: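 USP1/UAF1 complex (1nM) preincubated with compound 15 min at room temperature, then Ub-Rho substrate (150nM final) added. Fluorescence read kinetically at 480/540 nm, 6 reads every 60 seconds. Buffer: 50mM HEPES pH 7.8, 0.5mM EDTA, 0.1 mg/ml BSA, 1mM TCEP, 0.01% Tween-20.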

[14] = molecular target: D(1A) dopamine receptor (Homo sapiens) (UniProt P21728); assay: HTS Assay for Allosteric Agonists of the Human D1 Dopamine Receptor: Primary Screen for Agonists (AID 488981); also: 0% is about no effect
Procedure, shortened: as §1

[15] = molecular target: ATPase family AAA domain-containing protein 5 (Homo sapiens) (UniProt Q96QE3); assay: Validation screen for small molecules that inhibit ELG1-dependent DNA repair in human embryonic kidney (HEK293T) cells expressing luciferase-tagged ELG1 (AID 493107); also: nearly all actives have a fitted effect of over 70% in size; also: potency is read from the fitted curve at half-maximal effect
Procedure, shortened: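 Compounds reducing 5-fluorouridine-driven ELG1-luciferase signal in HEK293T cells were scored; exposure lasted 16 hr at 37 °C with luminescence detected via ONE-Glo.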

[16] = Nrf2 qHTS screen for inhibitors: Validation (AID 493153; active = well fitted inhibition curve with a large enough effect in the main read-out, with a control signal flat, not every such curve was filed as active); conditions: Potency: luciferase luminescence; viability change: measured here: cytotoxicity max response
Procedure, shortened: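 In this counterscreened reporter format, each well gives two signals: CellTiter-Fluor fluorescence for cytotoxicity and ARE-luciferase luminescence for Nrf2 function. A549 ARE_Fluc cells in 5% FBS OPTI-MEM were exposed to compound titrations for 18-24 h.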

[17] = molecular target: Transient receptor potential cation channel subfamily V member 1 (Homo sapiens) (UniProt Q8NER1); assay: HTS Assay for Compounds that Act as Enhancers of the Vanilloid Receptor 1 (AID 488979); also: 0% is about no effect
Procedure, shortened: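 TRPV1 cells loaded with Fluo-8 calcium dye; compound added and Ca2+ signal (ex 480/em 520 nm) followed 3 min, then capsaicin at EC20 added and read 2 more min to detect enhancement.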

[18] = molecular target: Thyrotropin receptor (Homo sapiens) (UniProt P16473); assay: qHTS Assay for Antagonists of the Thyroid Stimulating Hormone Receptor (AID 488980); also: series mostly up to about 58 µM; 0% is about no effect
Procedure, shortened: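 HEK293 cells transfected with human TSHR, suspended in HEPES-buffered HBSS with 70 uM RO 20-1724, were treated with compounds plus TSH at EC80 (4 nM final). cAMP was measured by competitive HTRF (cryptate anti-cAMP antibody, cAMP-d2 acceptor).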

[19] = Validation screen for small molecules that induce genotoxicity in human embryonic kidney (HEK293T) cells expressing luciferase-tagged ELG1 (AID 493106); also: 0% is about no effect
Procedure, shortened: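 In this validation screen, increased ELG1-luciferase signal flags compounds causing genetic stress. HEK293T reporter cells are treated 16 hr (37 °C, 5% CO2), developed with ONE-Glo for 30 min at room temperature, and imaged on a CCD-based reader.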

[20] = molecular target: ATP-dependent 6-phosphofructokinase (Trypanosoma brucei brucei) (UniProt O15648); assay: qHTS Assay to Find Inhibitors of T. brucei phosphofructokinase: hit validation (AID 492961); also: series mostly up to about 51 µM; % is scaled to controls: 0 for no effect and ±100 for the full control effect
Procedure, shortened: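 Luminescence from ADP-Glo reports ADP generated as T. brucei PFK (1.25 nM) phosphorylates 0.5 mM fructose-6-phosphate using 0.1 mM ATP. Reactions ran 45 min at room temperature, pH 8.0.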

Sequence of ATP-dependent 6-phosphofructokinase (Trypanosoma brucei brucei) (O15648 whole entry, looked up): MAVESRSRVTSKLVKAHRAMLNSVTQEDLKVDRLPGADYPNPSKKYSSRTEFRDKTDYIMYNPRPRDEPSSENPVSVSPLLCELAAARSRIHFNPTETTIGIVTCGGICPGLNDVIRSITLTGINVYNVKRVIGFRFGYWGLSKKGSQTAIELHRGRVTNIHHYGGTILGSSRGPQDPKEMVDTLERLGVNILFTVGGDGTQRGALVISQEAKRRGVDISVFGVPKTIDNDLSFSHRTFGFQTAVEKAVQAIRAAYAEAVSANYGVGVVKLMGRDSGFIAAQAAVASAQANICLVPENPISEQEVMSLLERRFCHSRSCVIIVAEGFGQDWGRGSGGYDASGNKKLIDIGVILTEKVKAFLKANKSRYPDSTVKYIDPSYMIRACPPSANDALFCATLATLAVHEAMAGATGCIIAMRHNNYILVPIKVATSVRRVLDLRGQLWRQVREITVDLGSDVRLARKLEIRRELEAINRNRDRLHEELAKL
Sequence of D(1A) dopamine receptor (Homo sapiens) (P21728 whole entry, looked up): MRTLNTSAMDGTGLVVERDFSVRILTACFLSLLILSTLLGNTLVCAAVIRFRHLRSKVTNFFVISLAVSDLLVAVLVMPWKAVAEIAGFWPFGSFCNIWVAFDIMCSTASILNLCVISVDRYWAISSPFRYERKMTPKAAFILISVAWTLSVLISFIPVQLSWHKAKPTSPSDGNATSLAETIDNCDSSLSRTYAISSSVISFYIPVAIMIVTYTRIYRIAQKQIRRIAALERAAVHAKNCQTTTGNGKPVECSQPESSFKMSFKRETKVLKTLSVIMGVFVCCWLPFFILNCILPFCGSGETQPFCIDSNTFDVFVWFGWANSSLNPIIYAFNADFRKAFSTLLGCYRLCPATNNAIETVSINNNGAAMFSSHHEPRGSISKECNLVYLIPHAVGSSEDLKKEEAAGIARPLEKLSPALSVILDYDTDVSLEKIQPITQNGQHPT
Sequence of Thyrotropin-releasing hormone receptor (Homo sapiens) (P34981 whole entry, looked up): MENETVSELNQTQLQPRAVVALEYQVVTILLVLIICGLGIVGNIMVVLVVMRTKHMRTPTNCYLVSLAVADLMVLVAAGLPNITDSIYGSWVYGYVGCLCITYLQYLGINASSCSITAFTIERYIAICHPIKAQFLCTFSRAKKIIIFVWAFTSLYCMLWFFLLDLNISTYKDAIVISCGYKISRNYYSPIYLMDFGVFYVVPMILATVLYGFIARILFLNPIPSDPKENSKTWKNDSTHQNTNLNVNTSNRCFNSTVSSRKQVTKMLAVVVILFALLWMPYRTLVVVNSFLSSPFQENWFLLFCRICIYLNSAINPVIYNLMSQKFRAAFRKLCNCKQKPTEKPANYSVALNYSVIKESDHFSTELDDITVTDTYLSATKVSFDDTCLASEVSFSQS
Sequence of Peptidyl-prolyl cis-trans isomerase NIMA-interacting 1 (Homo sapiens) (Q13526 whole entry, looked up): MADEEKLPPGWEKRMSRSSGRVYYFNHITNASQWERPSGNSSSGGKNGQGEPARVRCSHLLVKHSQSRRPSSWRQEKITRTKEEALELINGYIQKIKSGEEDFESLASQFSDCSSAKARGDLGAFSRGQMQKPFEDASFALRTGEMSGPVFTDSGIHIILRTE
Sequence of Transient receptor potential cation channel subfamily V member 1 (Homo sapiens) (Q8NER1 whole entry, looked up): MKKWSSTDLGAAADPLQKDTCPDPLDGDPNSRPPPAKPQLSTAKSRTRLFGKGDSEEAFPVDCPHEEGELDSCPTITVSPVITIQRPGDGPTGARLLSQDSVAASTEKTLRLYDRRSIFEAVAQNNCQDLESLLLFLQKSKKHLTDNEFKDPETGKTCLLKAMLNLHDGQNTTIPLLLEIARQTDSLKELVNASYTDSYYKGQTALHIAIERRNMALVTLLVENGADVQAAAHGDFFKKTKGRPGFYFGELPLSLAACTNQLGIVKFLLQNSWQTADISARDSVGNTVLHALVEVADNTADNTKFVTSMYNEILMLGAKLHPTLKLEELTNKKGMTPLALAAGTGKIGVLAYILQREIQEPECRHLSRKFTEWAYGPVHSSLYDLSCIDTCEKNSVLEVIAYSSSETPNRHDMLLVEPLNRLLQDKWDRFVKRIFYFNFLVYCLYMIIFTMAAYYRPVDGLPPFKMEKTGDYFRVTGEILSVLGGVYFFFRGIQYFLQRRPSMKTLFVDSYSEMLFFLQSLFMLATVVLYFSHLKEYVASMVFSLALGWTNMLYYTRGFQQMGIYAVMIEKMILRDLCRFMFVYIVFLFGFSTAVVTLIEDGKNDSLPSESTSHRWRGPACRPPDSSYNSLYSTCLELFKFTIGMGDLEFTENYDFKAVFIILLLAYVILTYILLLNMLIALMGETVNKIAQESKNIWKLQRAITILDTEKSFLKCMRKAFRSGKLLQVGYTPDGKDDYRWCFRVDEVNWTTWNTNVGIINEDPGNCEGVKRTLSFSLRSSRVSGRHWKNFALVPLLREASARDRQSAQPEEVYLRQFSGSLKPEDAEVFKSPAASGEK
Sequence of ATPase family AAA domain-containing protein 5 (Homo sapiens) (Q96QE3 whole entry, looked up, the tested form may be a part): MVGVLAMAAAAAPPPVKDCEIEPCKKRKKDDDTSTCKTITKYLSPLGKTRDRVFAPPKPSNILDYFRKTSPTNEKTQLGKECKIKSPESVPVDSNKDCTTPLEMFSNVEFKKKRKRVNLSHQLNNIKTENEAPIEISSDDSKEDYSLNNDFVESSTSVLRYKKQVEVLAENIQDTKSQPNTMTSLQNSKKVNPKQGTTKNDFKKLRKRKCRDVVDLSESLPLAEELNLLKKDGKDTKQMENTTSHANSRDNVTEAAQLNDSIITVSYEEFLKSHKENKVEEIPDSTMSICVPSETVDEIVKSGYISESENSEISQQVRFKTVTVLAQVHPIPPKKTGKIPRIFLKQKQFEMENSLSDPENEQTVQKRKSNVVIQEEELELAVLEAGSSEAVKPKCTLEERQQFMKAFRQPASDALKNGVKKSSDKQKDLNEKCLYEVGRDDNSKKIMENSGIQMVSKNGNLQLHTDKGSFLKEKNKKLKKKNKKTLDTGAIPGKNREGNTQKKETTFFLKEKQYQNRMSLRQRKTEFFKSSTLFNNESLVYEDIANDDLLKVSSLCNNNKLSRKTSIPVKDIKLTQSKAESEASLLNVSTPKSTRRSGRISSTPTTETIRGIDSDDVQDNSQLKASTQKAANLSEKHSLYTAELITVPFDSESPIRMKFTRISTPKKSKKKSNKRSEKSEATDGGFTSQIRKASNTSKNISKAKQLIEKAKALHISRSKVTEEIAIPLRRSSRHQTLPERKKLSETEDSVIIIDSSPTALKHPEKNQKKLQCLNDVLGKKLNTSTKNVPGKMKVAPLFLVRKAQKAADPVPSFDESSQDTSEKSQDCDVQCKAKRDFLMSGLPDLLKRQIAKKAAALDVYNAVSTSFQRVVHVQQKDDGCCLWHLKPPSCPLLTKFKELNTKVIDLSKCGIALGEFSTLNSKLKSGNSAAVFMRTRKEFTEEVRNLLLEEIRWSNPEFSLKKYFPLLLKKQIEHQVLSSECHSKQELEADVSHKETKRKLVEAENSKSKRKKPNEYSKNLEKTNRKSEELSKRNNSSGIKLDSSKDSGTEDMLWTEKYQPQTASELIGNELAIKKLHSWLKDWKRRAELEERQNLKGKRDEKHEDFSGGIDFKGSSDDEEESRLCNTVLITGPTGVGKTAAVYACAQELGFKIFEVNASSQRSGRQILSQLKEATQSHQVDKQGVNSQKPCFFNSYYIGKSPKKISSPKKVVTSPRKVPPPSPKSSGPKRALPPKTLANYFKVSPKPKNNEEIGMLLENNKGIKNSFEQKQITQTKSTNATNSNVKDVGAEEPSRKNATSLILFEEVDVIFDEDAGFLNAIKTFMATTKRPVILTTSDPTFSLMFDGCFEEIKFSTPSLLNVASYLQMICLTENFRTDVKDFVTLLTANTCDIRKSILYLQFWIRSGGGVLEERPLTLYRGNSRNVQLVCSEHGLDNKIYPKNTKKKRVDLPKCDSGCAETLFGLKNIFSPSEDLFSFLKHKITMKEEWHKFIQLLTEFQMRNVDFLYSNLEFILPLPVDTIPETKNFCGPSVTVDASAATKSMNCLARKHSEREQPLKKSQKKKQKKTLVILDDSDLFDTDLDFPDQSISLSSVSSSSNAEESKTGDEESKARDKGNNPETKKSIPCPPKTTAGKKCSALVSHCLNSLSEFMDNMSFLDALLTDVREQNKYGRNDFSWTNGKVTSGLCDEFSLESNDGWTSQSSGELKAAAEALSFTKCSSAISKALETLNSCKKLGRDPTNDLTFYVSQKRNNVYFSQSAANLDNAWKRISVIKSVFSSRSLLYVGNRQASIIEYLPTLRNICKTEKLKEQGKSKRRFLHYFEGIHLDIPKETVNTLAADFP
Sequence of Chromobox protein homolog 1 (Homo sapiens) (P83916 whole entry, looked up): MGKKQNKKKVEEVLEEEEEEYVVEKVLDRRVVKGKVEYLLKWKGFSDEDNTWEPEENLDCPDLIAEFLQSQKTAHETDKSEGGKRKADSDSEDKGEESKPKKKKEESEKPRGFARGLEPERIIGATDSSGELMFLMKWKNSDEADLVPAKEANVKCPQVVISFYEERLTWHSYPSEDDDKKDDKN
Sequence of Methanococcus maripaludis chaperonin (MmCpn) (Q6LX38 1-543): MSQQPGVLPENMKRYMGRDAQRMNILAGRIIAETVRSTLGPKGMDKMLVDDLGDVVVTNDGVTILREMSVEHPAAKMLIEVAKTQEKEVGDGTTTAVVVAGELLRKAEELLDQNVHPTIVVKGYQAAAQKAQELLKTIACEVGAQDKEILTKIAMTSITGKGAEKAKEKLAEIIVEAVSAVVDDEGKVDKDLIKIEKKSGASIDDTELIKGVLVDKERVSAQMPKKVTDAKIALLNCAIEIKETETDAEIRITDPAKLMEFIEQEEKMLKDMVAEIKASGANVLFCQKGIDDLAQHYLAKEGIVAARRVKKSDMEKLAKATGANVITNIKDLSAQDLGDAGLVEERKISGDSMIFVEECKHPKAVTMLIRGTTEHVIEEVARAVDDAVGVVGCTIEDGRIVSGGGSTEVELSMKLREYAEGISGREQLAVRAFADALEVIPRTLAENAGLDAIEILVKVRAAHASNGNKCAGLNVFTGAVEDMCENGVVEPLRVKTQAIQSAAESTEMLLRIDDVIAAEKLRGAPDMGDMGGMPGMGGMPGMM

C[n+]1cc2c3c(ccc2c2ccc4cc5c(cc4c21)OCO5)OCO3
inactive: Potency [2] | outcome [3] | Potency [4] | Potency [5] | activation [6] 2.44% | outcome [7] | outcome [8] | outcome [9] | outcome [10] | outcome [11] | outcome [12] | Potency [13]
31.6 µM (active) and inactive: Potency [1]

C[C@@H](O)[C@H]1C(=O)N2C(C(=O)O)=C(SCCN=CN)C[C@H]12
inactive: Potency [1] | Potency [2] | outcome [3] | Potency [14] | Potency [4] | Potency [5] | Potency [15] | Potency [16] | outcome [7] | outcome [11] | outcome [12] | Potency [13]
-3.32%: viability change [16]

COCCOC(=O)C1=C(C)NC(C)=C(C(=O)OC(C)C)C1c1cccc([N+](=O)[O-])c1 (stereo not given)
active: Potency [15] 11.6 µM
inactive: Potency [1] | outcome [3] | outcome [17] | outcome [18] | Potency [14] | Potency [4] | Potency [5] | Potency [19] | activation [6] -5.81% | outcome [7] | outcome [8] | outcome [9] | outcome [10] | outcome [11] | outcome [12] | Potency [13]

CC(C)(Oc1ccc(CCNC(=O)c2ccc(Cl)cc2)cc1)C(=O)O
inactive: Potency [1] | Potency [2] | outcome [3] | Potency [4] | Potency [5] | outcome [20] | Potency [15] | Potency [16] | outcome [7] | outcome [10] | outcome [11] | outcome [12] | Potency [13]
5.14%: viability change [16]

CCCCNC(=O)NS(=O)(=O)c1ccc(C)cc1
-5.96%: viability change [16]
inactive: Potency [1] | Potency [2] | outcome [3] | outcome [17] | Potency [14] | Potency [4] | Potency [5] | Potency [15] | activation [6] 1.25% | Potency [16] | outcome [7] | outcome [8] | outcome [9] | outcome [10] | outcome [11] | outcome [12] | Potency [13]

C[C@]12CC[C@@H]3c4ccc(O)cc4C[C@@H](CCCCCCCCCS(=O)CCCC(F)(F)C(F)(F)F)[C@H]3[C@@H]1CC[C@@H]2O (stereo not given in full)
inactive: Potency [1] | Potency [2] | outcome [3] | Potency [14] | Potency [4] | Potency [5] | outcome [7] | outcome [10] | outcome [11] | outcome [12]

COc1cc(C(=O)OCCCN2CCCN(CCCOC(=O)c3cc(OC)c(OC)c(OC)c3)CC2)cc(OC)c1OC
-0.03%: viability change [16]
inactive: Potency [1] | outcome [3] | outcome [17] | outcome [18] | Potency [14] | Potency [4] | Potency [5] | activation [6] 0.688% | Potency [16] | outcome [7] | outcome [8] | outcome [9] | outcome [10] | outcome [11] | outcome [12] | Potency [13]

CCn1cc(C(=O)O)c(=O)c2cc3c(cc21)OCO3
-3.79%: viability change [16]
inactive: Potency [1] | outcome [3] | outcome [17] | outcome [18] | Potency [14] | Potency [4] | Potency [5] | Potency [19] | Potency [15] | activation [6] -0.375% | Potency [16] | outcome [7] | outcome [8] | outcome [9] | outcome [10] | outcome [11] | outcome [12] | Potency [13]

OCCN1CCN(CCCN2c3ccccc3C=Cc3ccccc32)CC1
inactive: Potency [1] | outcome [3] | outcome [17] | outcome [18] | Potency [14] | Potency [4] | outcome [20] | Potency [15] | Potency [16] | outcome [7] | outcome [8] | outcome [9] | outcome [10] | outcome [11] | outcome [12] | Potency [13]
active: Potency [5] 11.2 µM
4.92%: viability change [16]

Cc1cccc(C)c1NC(=O)C(C)N (stereo not given)
3.48%: viability change [16]
inactive: Potency [1] | Potency [2] | outcome [3] | Potency [14] | Potency [4] | Potency [5] | Potency [19] | Potency [15] | Potency [16] | outcome [7] | outcome [10] | outcome [11] | outcome [12] | Potency [13]

CN(C)CC/C=C1\c2ccccc2COc2ccccc21
inactive: Potency [1] | Potency [2] | outcome [3] | outcome [18] | Potency [14] | Potency [4] | Potency [15] | activation [6] 2.94% | Potency [16] | outcome [7] | outcome [8] | outcome [9] | outcome [10] | outcome [11] | outcome [12] | Potency [13]
10.6%: viability change [16]

NC1=NCC2c3ccccc3Cc3ccccc3N12 (stereo not given)
active: Potency [5] 15.8 µM
6.37%: viability change [16]
inactive: Potency [1] | Potency [2] | outcome [3] | Potency [4] | outcome [20] | Potency [19] | Potency [16] | outcome [7] | outcome [10] | outcome [11] | outcome [12] | Potency [13]
